Screening results deposited in PubChem BioAssay by several laboratories.
An excerpt weighted towards active compounds, which were near 5.3% of everything screened.
PfM18AAP inh-1: PfM18AAP inhibitors, malaria aminopeptidase, primary screen, biochemical, QFRET, recombinant enzyme | inhibition, % at 7.35 µM | hit rate 1.2% among 290,000 | H-Glu-NHMec fluorogenic cleavage | M18 aspartyl aminopeptidase (Plasmodium falciparum 3D7);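 active means inhibition above the campaign mean inhibition over all tested compounds plus 3 SD, cut at about 28% in these data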;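 further: 0% = plate median of test compound wells and 100% = 2 mM ZnCl2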
HIF act: HIF pathway transcriptional activators, primary screen, cell-based, U2OS HRE-luciferase, luminescence | U2OS HRE-luciferase reporter; normalized: DMSO 0%, desferrioxamine 100% | activation, % at 7.5 µM (by protocol) | hit rate 0.32% among 300,000 | AID 1910, 2009;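 active means mean activation of at least 10% of the iron chelator positive control signal, with at least half of replicates also reaching 10%; inconclusive means mean and replicate majority disagree about reaching 10%; inactive means mean and most replicates under 10%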
SUMO Mot1 rescue: yeast Mot1-301 growth rescue at high temperature, primary screen, SUMOylation pathway inhibitor project, S. cerevisiae, ATP luminescence, 38.5C; S. cerevisiae Mot1-301 growth rescue; percent above DMSO median, 100 means doubled; growth rescue, % at 18.8 µM; hit rate 1% among 320,000;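 active means every valid replicate shows activation above 250% relative to neutral control wells; inactive means the rest, any valid replicate at or below 250%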;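 further: OY570 slx delta 5 strain wells were the positive control but not used for scaling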
ALR inh: inhibitors of human ALR sulfhydryl oxidase, primary screen, biochemical, H2O2 detection, HRP-luminol luminescence, single point; FAD-linked sulfhydryl oxidase ALR (Homo sapiens), P55789; purified ALR, DTT oxidation; inhibition, % (test concentration not listed); hit rate 3.8% among 290,000; AID 485317, 2010;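 active means mean replicate inhibition above about 79%, with every replicate also reaching it, limit read from the data; inconclusive means only one of the two criteria met; inactive means mean below limit and not every replicate reaching it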
Target sequence (P55789 whole entry, looked up): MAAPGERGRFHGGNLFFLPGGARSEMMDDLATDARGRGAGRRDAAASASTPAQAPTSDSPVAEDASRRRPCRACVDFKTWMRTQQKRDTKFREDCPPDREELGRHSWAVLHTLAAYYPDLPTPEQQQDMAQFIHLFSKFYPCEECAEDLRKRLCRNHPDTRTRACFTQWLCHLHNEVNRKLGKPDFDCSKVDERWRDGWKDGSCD
PfM18AAP inh-2: PfM18AAP inhibitors, malaria aminopeptidase, confirmation, biochemical, QFRET, recombinant enzyme, triplicate. shares compounds with PfM18AAP inh-1. H-Glu-NHMec fluorogenic cleavage. inhibition, % at 7.35 µM. hit rate 28% among 2,400. AID 2170, 2009;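 active means mean inhibition over replicate wells above the hit cutoff set for the earlier primary screen, cut at about 29% in these data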;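 further: 0% = median of test compound wells and 100% = 2 mM ZnCl2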
CTSL1 counter: cathepsin L1 inhibitors, retest, confirmation, counter-screen for PFM18AAP inhibitor project, biochemical, QFRET, triplicate | shares compounds with PfM18AAP inh-1 | purified cathepsin L1, Z-Leu-Arg-MCA fluorescence | inhibition, % at 5.96 µM | 2,400 tested, under 10 active | AID 2178, 2009;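 active means average inhibition across replicates above the hit cutoff set in the earlier primary screen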;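 further: 0% = median of test compound wells and 100% = Z-Phe-Ala-diazomethylketone 1 µM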
Target sequence (P07711 whole entry, looked up): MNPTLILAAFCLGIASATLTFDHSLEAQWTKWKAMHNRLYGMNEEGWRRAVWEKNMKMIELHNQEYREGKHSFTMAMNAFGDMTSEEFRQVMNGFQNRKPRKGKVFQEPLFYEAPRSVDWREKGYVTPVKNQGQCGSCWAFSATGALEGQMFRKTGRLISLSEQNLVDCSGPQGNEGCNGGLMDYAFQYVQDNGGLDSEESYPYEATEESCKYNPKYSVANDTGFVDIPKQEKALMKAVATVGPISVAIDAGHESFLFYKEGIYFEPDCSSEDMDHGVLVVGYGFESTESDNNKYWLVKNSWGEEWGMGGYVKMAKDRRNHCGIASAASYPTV
An asterisk follows results filed as active; ? = inconclusive; nt = no result shown.

SMILES | PfM18AAP inh-1 | HIF act | SUMO Mot1 rescue | ALR inh | PfM18AAP inh-2 | CTSL1 counter
CC1(C)CC(CC(=O)NNc2nc(-c3ccccc3)cs2)C(=O)O1 (stereo not given) | 34.0* | 0.0 | -0.1 | nt | -1.4 | -6.6
O=c1c2ccccc2sn1-c1ccccc1 | 56.3* | -3.5 | -19.3 | 58.7 | 51.6* | -0.1
COc1ccc(S(=O)(=O)N(CC(=O)NCc2ccco2)c2ccc(C)cc2)cc1OC | -1.5 | -16.7 | 24.7 | -15.2 | nt | nt
S=C(Nc1cc(Cl)ccc1Cl)Nn1cnnc1 | 81.0* | -0.5 | -18.2 | nt | 76.8* | 5.9
Cc1cccc(-c2oc3ccccc3c2C#CCCO)c1 | -2.8 | -1.1 | 23.7 | -4.3 | nt | nt
COc1ccc(NC(=S)Nn2cnnc2)c(OC)c1 | 72.5* | nt | -9.4 | 0.5 | 80.2* | -3.4
CC(=O)Nc1ccc(C2CC(c3ccc(Cl)cc3)=NN2c2ccccc2)cc1 (stereo not given) | -0.3 | 0.2 | 1.2 | -1.3 | nt | nt
CCCNC(=O)c1ccc2c(=O)c(O)c(-c3ccc(F)cc3)[nH]c2c1 | nt | 1.2 | -2.4 | -42.1 | nt | nt
Cc1ccsc1/C=N/Nc1nc(Cl)c(Cl)cc1Cl | 19.1 | 2.5 | -6.7 | 5.9 | nt | nt
Clc1ccc(NCn2cncn2)nc1 | 78.5* | -0.3 | -5.1 | 1.2 | 63.5* | 4.1
COC(=O)c1cc(O)c(O)c(O)c1 | 32.4* | -0.9 | -4.9 | 96.2* | -5.5 | 10.5
CN(C)CCCOC(=O)COc1ccc(C(C)(C)C)cc1 | 2.4 | 1.1 | -15.0 | 5.8 | nt | nt
CCN1CCN(C(=S)c2ccc(Cl)c(Cl)c2)CC1 | 45.0* | -0.1 | 4.4 | 9.4 | 5.6 | -0.3
Cc1ccc(C)c2sc(NC(=O)c3nc4ccccc4s3)nc12 | 0.2 | -0.2 | 192.3 | nt | nt | nt
Cc1cccc(C2(c3cccc(C)c3)CC2C(=O)Nc2ccc([N+](=O)[O-])cc2O)c1 (stereo not given) | 5.8 | -0.2 | 0.3 | -7.4 | nt | nt
Cc1ccc(S(=O)(=O)N2[C@@H](c3cccc(Cl)c3)C(C(=O)O)=CC[C@H]2c2ccc(Cl)cc2)cc1 | nt | nt | 1.4 | 3.7 | nt | nt
COc1ccc(OCCC(=O)OCC(=O)Nc2cccc(S(=O)(=O)N3CCCCC3)c2)cc1 | nt | nt | -27.8 | nt | nt | nt
O=C(O)CCNc1cc2ccccc2cc1C(=O)O | 34.9* | -1.4 | 1.2 | 42.2 | -3.6 | -3.3
COc1ccccc1C1C2=C(N=c3s/c(=C/c4cccc(OCC(=O)O)c4)c(=O)n31)c1ccccc1CC2 (stereo not given) | 36.5* | nt | -17.3 | -44.6 | -33.5 | -2.2
COc1c(O)c(O)c2oc(-c3ccccc3)cc(=O)c2c1OC | 33.1* | 0.3 | -7.0 | 51.5 | 12.1 | 3.0
O=C(NNC1=Nc2cc([N+](=O)[O-])ccc2OC1)c1ccccc1Cl | 10.8 | 0.7 | 286.0 | -1.9 | nt | nt
CCn1c(SCC(=O)c2ccc(O)c(O)c2)nnc1-c1ccc(C)cc1 | 43.1* | -0.2 | 2.4 | 67.5 | 18.5 | -8.7
CC(=O)NS(=O)(=O)c1ccc2sc(C)nc2c1 | 22.0 | 2.3 | -14.8 | -9.2 | -31.7 | 0.5
CCCNC(=O)c1onc(CS(=O)(=O)c2cc(C)cc(C)c2)c1C(=O)NCCC | nt | nt | -20.7 | -1.5 | nt | nt
Cc1cc(OCC(=O)NC2CC(C)(C)NC(C)(C)C2)c(C)cc1Br | -0.2 | -0.3 | 6.7 | -2.7 | nt | nt
SMILES | PfM18AAP inh-1 | HIF act | SUMO Mot1 rescue | ALR inh | PfM18AAP inh-2 | CTSL1 counter
Cc1ccccc1-n1sc2cc(F)ccc2c1=O | 69.5* | nt | 701.6 | nt | 64.2* | -6.5
Cc1ccc(S(=O)(=O)N2CCN(CC(=O)N/N=C\c3ccc(O)c(O)c3)CC2)cc1 | 47.8* | 0.0 | -3.7 | 98.8* | 39.7* | -1.6
CSc1ccc(C(=S)N2CCN(CCO)CC2)cc1 | 32.9* | 0.0 | 5.8 | -21.4 | 7.3 | 0.0
O=Cc1ccc(N2N=C(c3ccccc3)CC2c2ccccc2)cc1 (stereo not given) | 8.1 | -1.5 | 9.2 | -9.7 | nt | nt
COc1ccc(S(=O)(=O)NC(C)C(=O)Nc2ccc3c(c2)OCCO3)cc1OC (stereo not given) | -0.3 | -1.7 | 113.6 | 1.0 | nt | nt
O=C(O)/C=C/c1cn(Cc2ccccc2)nc1-c1ccccc1 | -2.7 | -0.3 | -7.2 | 3.4 | nt | nt
O=C(NCCN1CCOCC1)NC1(C(F)(F)F)Oc2ccc(Cl)cc2O1 (stereo not given) | 87.0* | 2.8 | -4.5 | 99.0* | 88.9* | -3.8
CCNC(=O)C1CC(=O)N(c2ccc(OCC)cc2)C1 (stereo not given) | -1.5 | 0.3 | -5.2 | 6.2 | nt | nt
O=C(CN1C(=O)c2ccccc2C1=O)Nc1ccc(Cl)cn1 | -4.3 | -0.6 | 59.1 | -2.2 | nt | nt
c1ccc(-c2ccc(-c3cn4c(n3)CCC4)cc2)cc1 | 1.0 | 0.9 | 96.5 | nt | nt | nt
COc1ccc(Cn2c(=S)[nH]c3ccccc3c2=O)cc1 | 5.6 | -1.3 | 277.2 | 2.1 | nt | nt
Cc1cccc(C(=O)N(NC(=O)Oc2ccccc2)C(C)(C)C)c1 | -6.5 | 0.1 | -11.1 | -1.5 | nt | nt
S=C(Nc1ccc(Cl)cc1Cl)Nn1cnnc1 | 79.0* | -0.1 | -3.5 | -4.7 | 77.3* | -0.3
CCOC(=O)CNC(=S)n1ncnc1N | 57.8* | -0.1 | 16.1 | 2.2 | -13.6 | 1.7
Oc1ccccc1N=Cc1ccc[nH]1 | 35.5* | -1.1 | 416.4 | 30.9 | 17.5 | -0.7
CC(C)CCN1C(=O)c2ccc(C(=O)Nc3ccc(O)cc3C(=O)O)cc2C1=O | -4.1 | 0.7 | 1.6 | 47.3 | nt | nt
CCOC(=O)C1=C(CS(=O)(=O)c2ccc(F)cc2)NC(=O)NC1c1ccc(O)c(O)c1 (stereo not given) | 79.1* | -0.1 | -9.3 | 30.2 | 62.4* | -9.3
Cc1cc(=O)oc2c(C)c3occc3cc12 | 0.8 | 1.3 | -15.6 | 8.0 | nt | nt
CCCCOc1ccc(/C=c2\sc3ncnn3c2=O)cc1 | 75.8* | -3.3 | 7.3 | 30.6 | 4.4 | -0.7
O=C(CN1CCN(S(=O)(=O)c2ccc(Cl)cc2)CC1)c1ccc(O)c(O)c1 | 69.8* | 1.0 | 174.0 | 98.8* | 39.4* | 0.0
O=C(NNc1cccc(Cl)n1)c1c(Cl)cccc1Cl | 56.1* | -1.1 | 200.1 | -2.2 | 27.1 | 4.0
O=C(COc1ccccc1)N1CCN=C1SCc1ccccc1F | 1.6 | -0.3 | 119.8 | -10.6 | nt | nt
CC(=O)c1sc2nsc(SCCN3CCOCC3)c2c1N | 59.8* | -0.3 | 8.6 | ? | 9.7 | 0.1
O=C(O)c1ccccc1-c1ccccc1C(=O)NNc1ccc([N+](=O)[O-])cc1 | 53.3* | -0.5 | 23.7 | -19.8 | 21.9 | 0.5
